Screening data from PubChem.
An excerpt weighted towards active compounds, which were near 18% of everything screened.
HepG2 viability – HepG2 cytotoxicity, counter-screen for TGF-b inhibitors | HepG2 CAGA-GFP viability, ATP luminescence, 18 h | Potency, µM (highest dose often 46.1 µM), actives largely listed as cytotoxic | 410,000 tested, 0.76% active
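CellTiter-Glo luminescence gave cytotoxicity after 18 hours at 37 degrees C. The cells were HepG2 CAGA-GFP in 1% FBS DMEM, stimulated with 500 pg/mL TGF-beta after compound addition. %Activity was normalised to no-cell wells (complete cell-killing) and DMSO (no toxicity), and curves were fitted and classified.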
TDP1 cell CPT – growth inhibition of DT40 Tdp1-/-;hTDP1 cells with camptothecin (screen for TDP1 inhibitors). chicken DT40 Tdp1-/-;hTDP1 cells + 20 nM CPT, ATP luminescence, 48 h. Potency, µM (top dose mostly 46.2 µM), usual class: inhibitors. 420,000 tested, 12% active. AID 686979; further: nearly all actives have a fitted effect of over 55% in size
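Chicken DT40 Tdp1-/- cells stably complemented with human TDP1 were seeded at 400 cells/well in medium containing 20 nM camptothecin, exposed to pin-transferred compounds, and grown at 37 °C for at least 48 hr. Viability was read as ATP luminescence.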
IL1B secr inh – blocks inflammasome-driven IL-1 beta release. activity change, % at 57.5 µM. THP-1 LPS/ATP IL-1B secretion, AlphaLISA, 16 h; stronger effect = lower value. AID 743279. 360,000 tested, 4.7% active; in the data active means activity change below about -50%; inconclusive means mostly about -30% to -49%
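Secreted IL-1B measured by AlphaLISA bead assay after 16 h compound exposure of THP-1 cells; compounds (final up to 57.5 uM) added 1 h before LPS (250 ng/mL) and ATP (1.25 mM) stimulation; lower signal means less secretion.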
TGFb SMAD3 inh – TGF-b pathway inhibition | HepG2 CAGA-GFP TGF-b/SMAD3 reporter, GFP fluorescence, 18 h; TGF-beta stimulated, 500 pg/mL final | Potency, µM (highest dose often 46.1 µM), usual class: inhibitors | 410,000 tested, 1.2% active | AID 588855; further: nearly all actives have a fitted effect of over 65% in size
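Inhibition was scored as loss of TGF-beta-induced (500 pg/mL final, 18 hours, 37 degrees C) GFP in HEPG2 cells carrying a CAGA-GFP reporter, in DMEM with 1% FBS. Well GFP was summed per cell; Activity was normalised to unstimulated and stimulated DMSO wells, then concentration-response fitting.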
TDP1 block – blocks human tyrosyl-DNA phosphodiesterase 1; Q9NUW8; recombinant TDP1, AlphaScreen DNA substrate cleavage; Potency, µM (top dose mostly 130 µM), usual class: inhibitors; 350,000 tested, 0.28% active; AID 485290; further: nearly all actives have a fitted effect of over 40% in size
Target sequence (Q9NUW8 whole entry, looked up): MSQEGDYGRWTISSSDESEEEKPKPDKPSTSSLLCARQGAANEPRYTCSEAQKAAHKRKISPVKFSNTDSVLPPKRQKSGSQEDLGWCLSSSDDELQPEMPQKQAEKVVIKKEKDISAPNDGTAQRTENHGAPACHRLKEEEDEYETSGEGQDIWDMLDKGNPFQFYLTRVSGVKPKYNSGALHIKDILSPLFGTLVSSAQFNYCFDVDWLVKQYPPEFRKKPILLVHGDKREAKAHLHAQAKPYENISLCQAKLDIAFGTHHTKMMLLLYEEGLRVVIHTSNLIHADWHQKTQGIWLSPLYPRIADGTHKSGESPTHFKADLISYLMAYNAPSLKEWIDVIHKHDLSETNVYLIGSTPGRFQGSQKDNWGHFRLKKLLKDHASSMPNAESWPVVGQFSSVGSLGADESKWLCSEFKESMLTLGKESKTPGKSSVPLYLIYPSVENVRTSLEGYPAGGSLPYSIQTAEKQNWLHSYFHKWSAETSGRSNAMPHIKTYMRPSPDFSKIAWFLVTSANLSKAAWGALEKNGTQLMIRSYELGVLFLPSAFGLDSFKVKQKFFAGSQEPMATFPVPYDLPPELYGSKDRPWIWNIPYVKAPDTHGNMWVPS
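Steps: enzyme plus compound, 15 min RT; add biotin/phosphotyrosine-FITC oligonucleotide (15 nM final), react 5 min; add donor/acceptor beads (10 ug/ml final), 10 min; read AlphaScreen. Tdp1 at 1 nM final.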
TDP1 cell noCPT – qHTS for Inhibitors of human tyrosyl-DNA phosphodiesterase 1 (TDP1): qHTS in cells in absence of CPT; Potency, µM (titrated, usually from 46.2 µM), hits mostly inhibitors; 420,000 tested, 15% active; AID 686978, 2013; DT40 Tdp1-/- hTDP1 cells, no CPT, ATP luminescence, 48 h; further: nearly all actives have a fitted effect of over 55% in size
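Growth of hTDP1-complemented DT40 Tdp1-knockout cells is measured by ATP luminescence after at least 48 hr compound exposure at 37 °C, with DMSO substituting for the 20 nM CPT used in the parallel screen.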
Numbers stand for hits; n = inactive; u = inconclusive; x = no result given; [ ] = another dose, or the depositor's remark. Unless noted, the call rests on the fitted dose curve; in most records, active means well fitted curve in the direction sought with a large enough effect; inconclusive means small, poorly fitted or top-dose-only effect, or another doubt; inactive means no such curve, though single readings can be large; an effect the other way counts as inactive or inconclusive.

SMILES | HepG2 viability | TDP1 cell CPT | IL1B secr inh | TGFb SMAD3 inh | TDP1 block | TDP1 cell noCPT
CC(C)=CCc1c(O)cc2c(=O)c3ccc(O)cc3oc2c1O | n | n | n | u | x | u
COc1ccc(Cn2ccc3nc(C)c(C(=O)N4CCN(c5ccccc5)CC4)cc3c2=O)cc1 | n | n | x | n | n | n
N=c1ccn(Cc2ccc(Cl)cc2)cc1 | n | 5.2µM | n | u | n | 3.7µM
O=C(/C=C/c1ccco1)Nc1ccccc1C(=O)O | n | n | n | u | 14.1µM | n
Clc1cccc(Nc2ncnc3c2nc2n3CCCCC2)c1 | n | 8.2µM | x | n | n | 9.2µM
COc1ccccc1NCC(O)COc1ccc(C(C)(C)C)cc1 (configuration not stated) | n | 15µM | -106 | u | n | 16µM
CC1C(=O)C(C)C(c2ccc([N+](=O)[O-])cc2)NC1c1ccc([N+](=O)[O-])cc1 (configuration not stated) | n | u | n | n | n | 18µM
CCOC(=O)c1sc2nccc(N(C)C)c2c1N=CNOCc1ccccc1 | n | u | n | n | x | u
CCC(C(=O)NCCC(C)C)N(C(=O)Cn1nnc(-c2ccc(C)cc2)n1)c1cccc(O)c1 (configuration not stated) | n | u | x | u | n | 16µM
CCn1c(N2CCN(S(=O)(=O)c3ccccc3C(F)(F)F)CC2)nc2ccccc21 | n | u | -52 | n | n | 16µM
O=C(Nc1cccc(S(=O)(=O)NC2=NCCCCC2)c1)c1cc(-c2ccco2)nc2ccccc12 | n | u | n | u | x | 9.2µM
COc1ccc(C2C(C(=O)c3cccs3)=C(O)C(=O)N2Cc2cccnc2)cc1OC (configuration not stated) | n | n | n | n | n | n
Cc1c(NC(=S)NC(NC(=O)CC(C)C)C(Cl)(Cl)Cl)c(=O)n(-c2ccccc2)n1C (configuration not stated) | n | n | n | u | n | n
CCOC(=O)C1(Cc2ccccc2C)CCCN(C(=O)COC)C1 (configuration not stated) | n | u | n | n | x | n
CCn1c(=N)n(CCOc2ccc(Br)cc2)c2ccccc21 | n | 5.8µM | x | 8.91µM | n | 5.17µM
Cc1cccc(-n2ccc(=O)c(C(=O)Nc3ccc(S(=O)(=O)N4CCOCC4)cc3)n2)c1 | n | u | n | n | n | 23µM
Cc1ccc(NC(=O)Cc2ccccc2)cc1S(=O)(=O)N1CCOCC1 | n | n | n | n | n | n
CC(C)C(=O)Nc1nnc(SCC(=O)Nc2ccc3c(c2)OCCO3)s1 | n | n | n | n | n | n
Cc1ccc(-c2nc3cccnc3s2)cc1NS(C)(=O)=O | n | u | n | n | x | 21µM
Cc1ccc(Cc2c(-c3ccc(Cl)cc3)nc3ccc(Br)cn23)cc1 | n | 16µM | n | n | x | 26µM
OCCNCCSc1nc(C2CCCCC2)n(-c2ccccc2Cl)n1 | n | n | u | n | n | u
O=C(O)c1cccc(S(=O)(=O)Nc2ccc(Oc3ccccc3)cc2)c1 | n | n | n | n | n | n
CC(C)(C)c1cc(S(=O)(=O)CCc2ccccn2)cc(C(C)(C)C)c1F | n | 13µM | -87.6 | u | n | 14.6µM
CC1(C)CC2(C)OC(=N)C1(C#N)C2(C#N)C#N (configuration not stated) | n | u | -101 | 16µM | x | 15µM
Oc1c(/C=N/Nc2cccc3cccnc23)ccc2ccccc12 | n | u | n | u | n | u
SMILES | HepG2 viability | TDP1 cell CPT | IL1B secr inh | TGFb SMAD3 inh | TDP1 block | TDP1 cell noCPT
Cc1ccc(/C=C2/CNC/C(=C\c3ccc(C)cc3)C2=O)cc1 | x | x | x | x | n | x
COc1ccc(N(Cc2ccco2)C(=O)c2ccccc2F)cc1OC | n | u | n | n | n | u
CCC(C)NC(=O)CSc1nc2c(sc3ccccc32)c(=O)n1CCc1ccccc1 (configuration not stated) | n | n | x | n | n | n
Cc1ccc(CCNC(=O)Cn2ncc3c([nH]c4ccc(C)cc43)c2=O)cc1 | n | n | x | n | n | n
Cc1c(C(=O)NCc2cccnc2)sc2nc(-c3ccccc3)cn12 | n | n | n | n | x | 16.4µM
CCCCCCSc1ccc([C@H]2N[C@@](CC(C)C)(C(=O)OC)[C@H]3C(=O)N(C)C(=O)[C@@H]23)cc1OC | n | u | -53 | n | x | 18µM
COc1cc2c(C(=O)N3CCN(c4cccc(Cl)c4)CC3)cn(C)c(=O)c2cc1OC | n | 5.17µM | n | u | n | 3.66µM
CCN(CC(=O)NCc1ccccn1)S(=O)(=O)c1ccc(OC)cc1 | n | n | n | n | n | n
CC/C=C(\C(=O)N[C@@H]1C(=O)N2C(C(=O)OCOC(=O)C(C)(C)C)=C(COC(N)=O)CS[C@H]12)c1csc(N)n1 | x | n | x | x | x | n
CCCCCCn1nc(C(=O)OCC(=O)c2c(N)n(C)c(=O)n(C)c2=O)c2ccccc2c1=O | n | 21µM | u | u | n | 18µM
O=C(CN1C(=O)NC(Cc2c[nH]c3ccccc23)C1=O)Nc1ccc(F)cc1F (configuration not stated) | n | n | n | n | n | n
COc1ccc(Cl)cc1S(=O)(=O)NC(C)C(=O)NCCN1CCOCC1 (configuration not stated) | n | n | n | n | x | n
CCCCC(=O)Nc1cc(OC)c(NC(=S)Nc2ccc(OC)cc2)cc1OC | n | n | n | n | x | u
CCCSc1ccc([C@@H]2[C@H]3C(=O)N(CC)C(=O)[C@H]3[C@]3(C(=O)OC)CCCCN23)cc1OC | n | u | n | n | n | u
O=C(/C=C/c1cccc([N+](=O)[O-])c1)Nc1cccc(NC(=O)c2cccs2)c1 | n | 5.8µM | -60 | n | n | 18µM
CC[C@H](C)[C@H](NC(=O)[C@H](Cc1ccc(O)cc1)NC(=O)[C@@H]1CCCN1C(=O)[C@@H](N)CCCN=C(N)N)C(=O)N[C@@H](CC(C)C)C(=O)O | x | x | x | x | n | x
Cc1cn([C@H]2C[C@H](O)[C@@H](/C=C/C(=O)NCCC(c3ccccc3)c3ccccc3)O2)c(=O)[nH]c1=O | n | n | n | n | x | n
COc1cccc(/C=C2\SC(=S)N(CCCC(=O)N3CCCC3)C2=O)c1 | n | u | -90.6 | n | n | 20.6µM
CCc1c2c(nc3ccc(OC)cc13)OC(CC)C2 (configuration not stated) | x | x | x | x | n | x
CCOC(=O)c1cccc(NC(=O)COc2nsnc2N2CCOCC2)c1 | n | u | n | n | n[0.0935 µM] | u
CCOc1cc(-c2nc3ccccn3c2NCC2CCCO2)ccc1O (configuration not stated) | n | n | n | n | n | n
O=C(Cn1nc(-c2ccc(Cl)cc2)ccc1=O)NCCc1ccccc1 | n | u | x | n | n | u
C(=C\c1nc2ccccc2nc1/C=C/c1ccc2c(c1)OCO2)/c1ccc2c(c1)OCO2 | n | u | x | n | x | u
